The values that follow come from PubChem BioAssay (NCATS).

Experiment [1] has as its system MKL-1. The experiment is described as follows: qHTS assay to identify novel small-molecules to repurpose for Merkel cell carcinoma treatment (AID 1296009). Note: nearly all actives have a fitted effect of over 60% in size. Particulars: MCC and control cell lines, CellTiter-Glo viability, 72 h; series mostly up to 46 µM. In a few lines:
(§1)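 Cells exposed to NPC (8-point) and MIPE (11-point) compound dilutions for 72 hr at 37 degree celsius; viability read by CellTiter-Glo luminescence, normalized to no-cell and DMSO in-plate controls.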
In general terms: qHTS replaces the single test concentration by a dilution series.

The test system of experiment [2] is MKL-2. The description is as above. Particulars: MCC and control cell lines, CellTiter-Glo viability, 72 h; series mostly up to 46 µM. In a few lines:
as §1
On the technique in general: Cellular ATP, detected with luciferase, serves as a proxy for viable cell number.

Experiment [3] deals with UISO. Described as above. Particulars: MCC and control cell lines, CellTiter-Glo viability, 72 h; series mostly up to 46 µM. The method in brief: as §1
In experiment [4] the test system is WaGa. The description is as above. Particulars: MCC and control cell lines, CellTiter-Glo viability, 72 h; series mostly up to 46 µM. In a few lines:
as §1

Experiment [5] deals with C33A. As to the kind of experiment: Primary qHTS to identify gynecologic anti-cancer compounds using libraries of approved drugs and bioactive compounds (AID 1345084). Note: nearly all actives have a fitted effect of over 55% in size. The conditions noted are these: Gynecologic cancer cell panel viability, ATPlite luminescence, 48 h; series mostly up to 57.5 µM. The method in brief: (§2)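 Cell viability after 48 h drug treatment, ATPlite luminescence readout; five doses.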

Experiment [6] deals with CAOV3. The description is as above. Particulars: Gynecologic cancer cell panel viability, ATPlite luminescence, 48 h; series mostly up to 57.5 µM. In a few lines: as §2
The subject of experiment [7] is CASKI. The description is as above. The conditions noted are these: Gynecologic cancer cell panel viability, ATPlite luminescence, 48 h; series mostly up to 57.5 µM. In a few lines:
as §2

In experiment [8] the test system is Es-2. The experiment is described as above. Particulars: Gynecologic cancer cell panel viability, ATPlite luminescence, 48 h; series mostly up to 57.5 µM. The method in brief:
as §2

In experiment [9] the test system is HeLa. The description is as above. The conditions noted are these: Gynecologic cancer cell panel viability, ATPlite luminescence, 48 h; series mostly up to 57.5 µM. The method in brief:
as §2

In experiment [10] the test system is Hek293T. The experiment is described as above. The conditions noted are these: Gynecologic cancer cell panel viability, ATPlite luminescence, 48 h, control line for the selectivity index; series mostly up to 57.5 µM. In a few lines:
as §2

In experiment [11] the test system is JEG-3. The experiment is described as above. The conditions noted are these: Gynecologic cancer cell panel viability, ATPlite luminescence, 48 h; series mostly up to 57.5 µM. In a few lines:
as §2

Experiment [12] deals with OV90. The experiment is described as above. Particulars: Gynecologic cancer cell panel viability, ATPlite luminescence, 48 h; series mostly up to 57.5 µM. In a few lines: as §2
For experiment [13], the system named is PA-1. Described as above. Particulars: Gynecologic cancer cell panel viability, ATPlite luminescence, 48 h; series mostly up to 57.5 µM. The method in brief:
as §2

Experiment [14] deals with SKOV3. The description is as above. The conditions noted are these: Gynecologic cancer cell panel viability, ATPlite luminescence, 48 h; series mostly up to 57.5 µM. In a few lines:
as §2

Experiment [15] has as its system Tov-21-G. The description is as above. Particulars: Gynecologic cancer cell panel viability, ATPlite luminescence, 48 h; series mostly up to 57.5 µM. In a few lines:
as §2

Experiment [16] deals with Tov112D. The experiment is described as above. Particulars: Gynecologic cancer cell panel viability, ATPlite luminescence, 48 h; series mostly up to 57.5 µM. In a few lines: as §2
A short description of experiment [17]: Drug repurposing screens with cells derived from glioblastoma tumor samples (AID 1345199). For activity, negative = cell killing: % is set by controls: 0 for no effect and ±100 for the full control effect. Note: nearly all actives have a fitted effect of over 40% in size. The conditions noted are these: GBM patient neurospheres viability, ATP luminescence, 48 h. The method in brief:
(§3)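 Four patient lines of CD133+ GBM neurospheres were screened at several concentrations; hits were retested in those lines plus three slower-growing GBM lines, using 48-hour treatment and ATP-based viability.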

The test system of experiment [18] is astro. Described as above. The conditions noted are these: viability, ATP luminescence, 48 h; series mostly up to 45.9 µM. The method in brief:
as §3

The nature of experiment [19]: qHTS assay to identify inhibitors of the type 1 interferon - major histocompatibility complex class I in skeletal muscle: Counter screen cell viability and HiBit confirmation (AID 1347412). Note: nearly all actives have a fitted effect of over 60% in size. The conditions noted are these: iHSKM muscle cells + IFN-b, HiBiT or CellTiter-Glo, 24 h; HiBiT. In a few lines: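 Human myoblast knock-in line, 4.0 ng/ml IFN-beta stimulation, 24 h compound treatment. Endpoints: HiBiT lytic luminescence (HLA-B level) and CellTiter Glo (ATP). Dosing 12 concentrations, 3-fold steps, 46 uM highest final.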

The mark [20] stands for this setting: at 45.9 µM (top of the series), tumour line B.
Where [21] appears, read: at 45.9 µM (top of the series), tumour line D.
[22] abbreviates: at 46.1 µM (top of the series), tumour line C.

Where “and” joins values, the source holds several entries; their conditions need not be identical. Identical values can stand only once. Records with an inconclusive call do not appear. Values without a mark were called inactive. Calls of active or inactive are those of the source. Calls come from the whole dose curve; as a rule, active = well fitted curve in the direction sought with a large enough effect; inconclusive = small, poorly fitted or top-dose-only effect, or another doubt; inactive = no such curve, though single readings can be large; an effect the other way counts as inactive or inconclusive.
Potency is the fitted concentration of half-maximal effect.

For `COc1ccc(C2(C#N)CCC(C(=O)O)CC2)cc1OC1CCCC1` (stereo not given), the Potency result in experiment [1], in experiment [2], in [3], in experiment [4], in [5] and in experiment [6] was “inactive” each time. Moreover, the Potency result in experiment [7], in experiment [8], in experiment [9], in experiment [10], in experiment [11] and in experiment [12] was “inactive” in each case. The Potency entry in experiment [13], in experiment [14], in [15], in [16] and in [18] was “inactive” each time. Moreover, the activity, negative = cell killing was -12.3% in experiment [17] (setting [20]), -10.6% in [17] (setting [21]) and -18.3% in [17] (setting [22]).
In the case of `O=C(c1ccccc1)c1ccc2n1CCC2C(=O)O` (stereo not given), the Potency result in [1], in experiment [2], in experiment [3], in experiment [4], in experiment [5] and in [6] was “inactive” throughout. Further, the Potency result in [7], in experiment [8], in experiment [9], in experiment [10], in experiment [11] and in experiment [12] was “inactive” each time. In addition, the Potency result in [13], in experiment [15], in experiment [16] and in experiment [18] was “inactive” each time. Moreover, the activity, negative = cell killing in [17] (at 20 µM (top of the series), tumour line C) was 0.506%; in experiment [17] (at 21.2 µM (top of the series), tumour line B), -13.1%; in experiment [17] (at 21.2 µM (top of the series), tumour line D), -2.23%; in [17] (at 21.3 µM (top of the series), tumour line A), -11%; in [17] (setting [20]), -9.76%; in [17] (setting [21]) it was -4.33%. The activity, negative = cell killing in experiment [17] (setting [22]) was -1.4%.
On to `COc1c(O)cc2c(c1O)[C@@H]1O[C@H](CO)[C@@H](O)[C@H](O)[C@H]1OC2=O`, for which the Potency result in experiment [1], in experiment [2], in [3], in experiment [4], in experiment [6] and in experiment [7] was “inactive” in each case. Moreover, the Potency entry in experiment [8], in [9], in experiment [10], in experiment [11], in [12] and in experiment [13] was “inactive” in each case. For the same compound, the Potency entry in experiment [14], in experiment [15], in [16] and in [18] was “inactive” throughout.
For the compound `CC(C)C[C@H](NC(=O)[C@H](Cc1ccccc1)NC(=O)c1cnccn1)B(O)O`, the Potency in [1] was 0.0266 µM (active); in experiment [2], 0.006 µM (active); in [3] it was 0.0266 µM (active); in experiment [4], 16.8 nM (active); in [5] it was 0.1 µM (active); in experiment [9] it was 0.316 µM (active). The Potency in experiment [12] is 0.0447 µM (active); in experiment [14] it was 0.501 µM (active); in experiment [16], 2 µM (active) and 2.24 µM (active); in experiment [18], 501 nM (active) and 316 nM (active); in experiment [19] it was 0.0313 µM (active). Moreover, the Potency result in [11] was “inactive”.
In the case of `S=c1nc[nH]c2nc[nH]c12`, the Potency entry in experiment [1], in experiment [2], in experiment [6], in experiment [14] and in [18] was “inactive” in each case. Also, the Potency in experiment [3] is 4.18 µM (active); in experiment [4], 1.19 µM (active) and 2.96 µM (active); in experiment [5] it was 10 µM (active); in [7] it was 2.51 µM (active); in [8], 5.62 µM (active); in [9], 5.62 µM (active). Moreover, the Potency is 15.8 µM (active) in experiment [10]; 3.55 µM (active) in experiment [11]; 7.08 µM (active) in experiment [12]; 3.16 µM (active) in experiment [13]; 3.16 µM (active) in experiment [15]; 8.91 µM (active) in experiment [16]. Besides, the Potency in [17] (tumour line A) was 5.01 µM (active). In addition, the activity, negative = cell killing in experiment [17] (setting [22]) is -28%.
